# Test results reported in PubChem BioAssay (NCATS).
# Where “and” joins values, the source holds several entries; their conditions need not be identical. Identical values can stand only once. Results filed as inconclusive are left out. Entries that show only a call come without a potency. A number with no mark means an inactive call. Calls of active or inactive are those of the source. Calls follow the shape of the dose curve; as a rule, active = well fitted curve in the direction sought with a large enough effect; inconclusive = small, poorly fitted or top-dose-only effect, or another doubt; inactive = no such curve, though single readings can be large; an effect the other way counts as inactive or inconclusive.
# What was measured:
# [1] = molecular target: Cytochrome P450 3A7 (Homo sapiens) (UniProt P24462); test: Cytochrome P450 family 3 subfamily A member 7 (CYP3A7) small molecule antagonists: luciferase biochemical qHTS assay (AID 1963596); settings: P450-Glo CYP3A7 enzyme luminescence, 1 h; series mostly up to 57.4 µM; also: nearly all actives have a fitted effect of over 40% in size
# Method in brief: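 In this luminescent screen, enzyme and proluciferin substrate meet test compound for 10 min before NADPH regeneration solution drives a 1 h room-temperature reaction; detection reagent halts turnover and luminescence is read 20 min later.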
# [2] = Viability qHTS for spleen associated tyrosine kinase inhibitor (SYKi) naive MV4-11 cells (AID 1963823); settings: MV4-11 AML viability, CellTiter-Glo luminescence, 72 h; series mostly up to 45 µM; also: nearly all actives have a fitted effect of over 40% in size; also: potency is read from the fitted curve at half-maximal effect
# Method in brief: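 Compounds were dispensed acoustically onto plates, MV4-11 cells (SYKi-naive) added at 500 per well, and plates incubated 72 hr at 37 C. CellTiter-Glo was added and luminescence measured after 10 min.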
# [3] = Viability qHTS for spleen associated tyrosine kinase inhibitor (SYKi) drug resistant MV4-11 cells (AID 1963824); settings: SYKi-resistant MV4-11 viability, CellTiter-Glo, 72 h; series mostly up to 45 µM; also: nearly all actives have a fitted effect of over 35% in size; also: potency is read from the fitted curve at half-maximal effect
# Method in brief: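 SYK inhibitor-resistant MV4-11 AML cells, 500 per well, added to predispensed compounds and incubated 72 hr at 37 C, 5% CO2. Viability measured by CellTiter-Glo luminescence after 10 min at room temperature.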
# [4] = Cellular viability qHTS for adrenocortical cancer (ACC) cell line SW-13 (AID 1963989); settings: SW-13 ACC cells viability, CellTiter-Glo, 48 h; activity (max response): active compounds read low; also: nearly all actives have a fitted effect of over 65% in size; also: potency is read from the fitted curve at half-maximal effect;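 as to activity (max response): cells grown in serum-free medium with ITS supplement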
# Method in brief: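 Here, serum-free SW-13 cultures were dosed up to 46 uM. Following 48 h, ATP-dependent luminescence (CellTiter-Glo) reported viable cells, and logistic modeling produced IC50 values.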
# [5] = Quantitative highthroughput screen to assess conditional lethalithy of SEM cells grown in Human Plasma-Like Medium with dialyzed fetal bovine serum (HPLM+ds) (AID 1963882); settings: SEM B-ALL cells in HPLM+ds, CellTiter-Glo viability, 48 h; series mostly up to 45.8 µM; also: nearly all actives have a fitted effect of over 35% in size
# Method in brief: (§1)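 Each medium arm—HPLM with 10% dialyzed FBS, or RPMI1640 with 5 mM glucose and 10% untreated or dialyzed FBS—was screened against an 11-point, 3-fold compound titration for 48 h at 37 °C, with CellTiter-Glo luminescence as endpoint.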
# [6] = Quantitative highthroughput screen to assess conditional lethalithy of SEM cells grown in RPMI1640 with dialyzed fetal bovine serum (RPMI+ds) (AID 1963884); settings: SEM B-ALL cells, RPMI+dialyzed FBS, CellTiter-Glo viability, 48 h; series mostly up to 45.8 µM; also: nearly all actives have a fitted effect of over 35% in size; also: potency is read from the fitted curve at half-maximal effect
# Method in brief: as §1
# [7] = Quantitative highthroughput screen to assess conditional lethalithy of SEM cells grown in RPMI1640 with unreated serum (RPMI+s) (AID 1963883); settings: SEM B-ALL cells, CellTiter-Glo viability, 48 h; series mostly up to 45.8 µM; also: nearly all actives have a fitted effect of over 35% in size; also: potency is read from the fitted curve at half-maximal effect
# Method in brief: as §1
# [8] = Cellular viability qHTS for adrenocortical cancer (ACC) cell line NCI-H295R (AID 1963990); settings: CellTiter-Glo ATP luminescence, 48 h; series mostly up to 46.1 µM; also: nearly all actives have a fitted effect of over 60% in size; also: potency is read from the fitted curve at half-maximal effect
# Method in brief: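 Viability of NCI-H295R after 48 h of treatment (final up to 46 uM) measured through cellular ATP luminescence.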
# [9] = Quantitative highthroughput screen to assess conditional lethalithy of P12 Ichikawa cells grown in RPMI1640 with untreated serum (RPMI+s) (AID 1963881); settings: ATP luminescence, 48 h; Potency: viability; series mostly up to 45.8 µM
# Method in brief: as §1
# Sequence of Cytochrome P450 3A7 (Homo sapiens) (P24462 whole entry, looked up): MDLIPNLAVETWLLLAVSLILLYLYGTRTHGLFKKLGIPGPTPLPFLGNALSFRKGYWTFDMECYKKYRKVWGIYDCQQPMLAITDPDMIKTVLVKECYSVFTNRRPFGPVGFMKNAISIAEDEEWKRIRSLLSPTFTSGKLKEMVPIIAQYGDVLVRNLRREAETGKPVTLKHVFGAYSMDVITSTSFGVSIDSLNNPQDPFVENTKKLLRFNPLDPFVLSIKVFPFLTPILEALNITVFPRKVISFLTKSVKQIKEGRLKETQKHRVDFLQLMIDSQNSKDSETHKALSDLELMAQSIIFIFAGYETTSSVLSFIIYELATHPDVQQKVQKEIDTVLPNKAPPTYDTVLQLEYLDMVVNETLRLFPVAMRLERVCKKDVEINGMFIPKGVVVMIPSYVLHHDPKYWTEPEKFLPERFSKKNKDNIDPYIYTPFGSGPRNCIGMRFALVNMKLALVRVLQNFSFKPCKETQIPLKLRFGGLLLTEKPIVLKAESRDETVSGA
compound,measurement,setting,value
C[C@](N)(Cc1ccc(O)cc1)C(=O)O,"activity change, negative = inhibition",[1],1.38% [at 4.83 µM]
same,viability (% of control),[2],79.1% [at 4.97 µM]
same,"viability, % of control",[3],90.5% [at 4.97 µM]
same,activity (max response),[4],-6.01%
CC(=O)CCC(=O)O,Potency,[1],inactive
same,Potency,[2],inactive
same,Potency,[3],inactive
same,activity (max response),[4],9%
COc1cnc(NS(=O)(=O)c2ccc(N)cc2)nc1,Potency,[1],inactive
same,Potency,[2],0.0012 µM (active)
same,Potency,[3],inactive
same,Potency,[5],inactive
same,Potency,[6],inactive
same,activity (max response),[4],10.3%
O=c1cc(CO)occ1O,Potency,[1],inactive
same,Potency,[2],inactive
same,Potency,[3],inactive
same,activity (max response),[4],13.4%
Cc1coc2ccccc2c1=O,Potency,[1],inactive
same,Potency,[2],inactive
same,Potency,[3],inactive
same,activity (max response),[4],19.3%
Cn1cc(-c2ccc3c(c2)CCN3C(=O)Cc2cccc(C(F)(F)F)c2)c2c(N)ncnc21,Potency,[1],inactive
same,Potency,[2],0.731 µM (active)
same,Potency,[3],2.06 µM (active) and 4.68 µM (active)
same,activity (max response),[4],-1.75%
N[C@@H](COP(=O)(O)O)C(=O)O,Potency,[1],inactive
same,Potency,[2],inactive
same,Potency,[3],inactive
same,activity (max response),[4],-3.07%
COC(=O)Nc1nc2ccc(Sc3ccccc3)cc2[nH]1,Potency,[1],inactive
same,Potency,[2],0.372 µM (active)
same,Potency,[3],417 nM (active)
same,Potency,[7],2.35 µM (active)
same,Potency,[6],2.96 µM (active)
same,Potency,[4],184 nM (active) and 316 nM (active)
same,Potency,[8],130 nM (active) and 316 nM (active)
CCOc1ncc(F)c(=O)[nH]1,Potency,[1],inactive
same,Potency,[2],inactive
same,Potency,[3],inactive
same,activity (max response),[4],18.7%
COc1cc2c(NC3CCN(CC4CCCCC4)CC3)nc(N3CCCN(C(C)C)CC3)nc2cc1OCCCN1CCCCC1,Potency,[1],inactive
same,Potency,[2],2.59 µM (active)
same,Potency,[3],3660 nM (active)
same,Potency,[4],7.08 µM (active)
Cn1c(=O)c2c(ncn2C)n(C)c1=O,Potency,[1],inactive
same,Potency,[2],inactive
same,Potency,[3],inactive
same,activity (max response),[4],-5.31% and -10.5%
Cn1cc(-c2cnn3c(N)c(Br)c([C@@H]4CCCNC4)nc23)cn1,Potency,[1],inactive
same,Potency,[2],0.417 µM (active)
same,Potency,[3],731 nM (active) and 468 nM (active)
same,Potency,[4],12.6 µM (active)
CC(C)(C)NCC(O)c1ccc(O)c(CO)c1 (stereo not given),Potency,[1],inactive
same,Potency,[2],inactive
same,Potency,[3],inactive
same,Potency,[9],4.18 µM (active)
same,Potency,[5],inactive
same,Potency,[7],inactive
same,Potency,[6],inactive
same,Potency,[8],inactive
CCCc1ncc(C(=O)O)s1,Potency,[1],inactive
same,Potency,[2],inactive
same,Potency,[3],inactive
same,activity (max response),[4],8.93%
C[C@@H]1CC[C@@]2(OC1)O[C@H]1C[C@H]3[C@@H]4CC[C@H]5C[C@@H](O)CC[C@]5(C)[C@H]4CC(=O)[C@]3(C)[C@H]1[C@@H]2C,"activity change, negative = inhibition",[1],-8.63% [at 4.83 µM]
same,viability (% of control),[2],83.6% [at 4.97 µM]
same,"viability, % of control",[3],73.5% [at 4.97 µM]
same,activity (max response),[4],5.1%
CC(C)CCCC(C)N (stereo not given),Potency,[1],inactive
same,Potency,[2],inactive
same,Potency,[3],inactive
same,activity (max response),[4],3.28%
CC(=O)Nc1c(I)cc(I)c(C(=O)O)c1I,Potency,[1],inactive
same,Potency,[2],inactive
same,Potency,[3],inactive
same,activity (max response),[4],-1.35%
C/C(=N\O)[C@@H](C)NCC(C)(C)CN[C@H](C)/C(C)=N/O,Potency,[1],inactive
same,Potency,[2],inactive
same,Potency,[3],inactive
same,activity (max response),[4],8.19%
C[C@@H]1CCNC(=O)c2cc3ccc(C(=O)Nc4nc5ccccc5n4CCCN(C)C)cc3n21,Potency,[1],inactive
same,Potency,[2],0.662 µM (active)
same,Potency,[3],820 nM (active)
same,Potency,[4],25.1 µM (active)
O=c1ccc2ccccc2o1,Potency,[1],inactive
same,Potency,[2],inactive
same,Potency,[3],inactive
same,activity (max response),[4],-0.445%
C[n+]1ccccc1/C=N/O,Potency,[1],inactive
same,Potency,[2],inactive
same,Potency,[3],inactive
same,activity (max response),[4],3.67%
CCCCCCCC/C=C\CCCCCCCCN,Potency,[1],inactive
same,Potency,[2],inactive
same,Potency,[3],inactive
same,activity (max response),[4],7.78%
CC1(c2ccccc2)OC(C(=O)O)=CC1=O (stereo not given),Potency,[1],inactive
same,Potency,[2],inactive
same,Potency,[3],inactive
same,activity (max response),[4],-17.9%
CCC(=O)Nc1ccc(O)cc1,Potency,[1],inactive
same,Potency,[2],inactive
same,Potency,[3],inactive
same,activity (max response),[4],0.747%
FC1(F)C(F)(F)C(F)(F)C2(F)C(F)(F)C(F)(F)C(F)(F)C(F)(F)C2(F)C1(F)F (stereo not given),Potency,[1],inactive
same,Potency,[2],inactive
same,Potency,[3],inactive
same,activity (max response),[4],5.48%
CC(O)COc1ccccc1 (stereo not given),Potency,[1],inactive
same,Potency,[2],inactive
same,Potency,[3],inactive
same,activity (max response),[4],5.91%
CN1C(=O)CC[C@H]1c1cccnc1,Potency,[1],inactive
same,Potency,[2],inactive
same,Potency,[3],inactive
same,activity (max response),[4],2.26%
Nc1c2c(nc3ccccc13)CCCC2O (stereo not given),Potency,[1],inactive
same,Potency,[2],inactive
same,Potency,[3],841 nM (active)
same,activity (max response),[4],13%
CCCNC(=O)NS(=O)(=O)c1ccc(Cl)cc1,Potency,[1],inactive
same,Potency,[2],inactive
same,Potency,[3],inactive
same,activity (max response),[4],-2.41%
